PubChem BioAssay (NCATS)
Records with an inconclusive call do not appear. Activity calls are given as the source filed them. Unless noted, the call rests on the fitted dose curve; in most records, active means well fitted curve in the direction sought with a large enough effect; inconclusive means small, poorly fitted or top-dose-only effect, or another doubt; inactive means no such curve, though single readings can be large; an effect the other way counts as inactive or inconclusive.

Assays:
[1] = molecular target: Voltage-gated inwardly rectifying potassium channel KCNH2 (Homo sapiens) (UniProt Q12809); test: qHTS Assay for Small Molecule Inhibitors of the Human hERG Channel Activity (AID 588834);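 further: lower thallium flux fluorescence means stronger hERG block; nearly all actives have a fitted effect of over 50% in size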; further: potency means the concentration at half of the fitted maximal effect
Voltage-gated inwardly rectifying potassium channel KCNH2 (Homo sapiens), sequence (Q12809 whole entry, looked up): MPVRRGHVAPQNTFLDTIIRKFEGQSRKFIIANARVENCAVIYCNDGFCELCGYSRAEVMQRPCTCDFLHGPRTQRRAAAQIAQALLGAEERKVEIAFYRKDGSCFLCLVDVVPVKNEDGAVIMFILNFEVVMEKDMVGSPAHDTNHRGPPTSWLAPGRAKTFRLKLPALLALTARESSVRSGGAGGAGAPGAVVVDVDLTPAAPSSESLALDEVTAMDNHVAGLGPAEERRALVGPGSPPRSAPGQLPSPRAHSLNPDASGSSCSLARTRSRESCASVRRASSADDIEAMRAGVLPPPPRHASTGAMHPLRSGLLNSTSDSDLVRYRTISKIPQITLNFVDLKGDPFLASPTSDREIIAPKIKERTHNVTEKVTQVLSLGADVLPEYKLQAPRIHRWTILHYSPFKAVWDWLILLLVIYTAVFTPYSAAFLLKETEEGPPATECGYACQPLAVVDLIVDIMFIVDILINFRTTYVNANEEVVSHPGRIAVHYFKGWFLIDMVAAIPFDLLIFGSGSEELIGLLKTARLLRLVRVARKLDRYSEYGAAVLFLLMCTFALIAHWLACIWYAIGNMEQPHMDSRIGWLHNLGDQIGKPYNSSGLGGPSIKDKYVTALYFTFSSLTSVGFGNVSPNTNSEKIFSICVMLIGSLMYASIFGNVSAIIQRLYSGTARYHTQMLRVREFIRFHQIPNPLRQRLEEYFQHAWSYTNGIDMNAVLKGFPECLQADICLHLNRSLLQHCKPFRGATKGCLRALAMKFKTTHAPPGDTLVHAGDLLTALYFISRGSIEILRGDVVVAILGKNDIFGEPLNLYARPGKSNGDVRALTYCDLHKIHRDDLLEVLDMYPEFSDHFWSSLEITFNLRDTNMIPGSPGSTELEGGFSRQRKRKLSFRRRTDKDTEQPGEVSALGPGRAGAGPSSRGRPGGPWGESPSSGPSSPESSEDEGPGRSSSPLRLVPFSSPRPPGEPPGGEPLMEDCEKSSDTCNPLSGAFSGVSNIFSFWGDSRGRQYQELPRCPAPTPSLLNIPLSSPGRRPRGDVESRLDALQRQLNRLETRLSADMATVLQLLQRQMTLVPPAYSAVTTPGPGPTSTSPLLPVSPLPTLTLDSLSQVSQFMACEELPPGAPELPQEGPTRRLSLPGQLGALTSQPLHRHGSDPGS
Summary of the method: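 hERG block measured as reduced thallium-dye (FluxOR) fluorescence after stimulation buffer addition, read over 2 min. Cells were hERG-BacMam-transduced U2OS exposed to compound ~10 min […]; concentration-response fitted with Hill equation for AC50.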

[2] = molecular target: Glutaminase kidney isoform, mitochondrial (Homo sapiens) (UniProt O94925); test: qHTS for Inhibitors of Glutaminase (GLS): LOPAC Validation (AID 624146); further: nearly all actives have a fitted effect of over 60% in size; further: potency means the concentration at half of the fitted maximal effect
Glutaminase kidney isoform, mitochondrial (Homo sapiens), sequence (O94925 whole entry, looked up, canonical isoform): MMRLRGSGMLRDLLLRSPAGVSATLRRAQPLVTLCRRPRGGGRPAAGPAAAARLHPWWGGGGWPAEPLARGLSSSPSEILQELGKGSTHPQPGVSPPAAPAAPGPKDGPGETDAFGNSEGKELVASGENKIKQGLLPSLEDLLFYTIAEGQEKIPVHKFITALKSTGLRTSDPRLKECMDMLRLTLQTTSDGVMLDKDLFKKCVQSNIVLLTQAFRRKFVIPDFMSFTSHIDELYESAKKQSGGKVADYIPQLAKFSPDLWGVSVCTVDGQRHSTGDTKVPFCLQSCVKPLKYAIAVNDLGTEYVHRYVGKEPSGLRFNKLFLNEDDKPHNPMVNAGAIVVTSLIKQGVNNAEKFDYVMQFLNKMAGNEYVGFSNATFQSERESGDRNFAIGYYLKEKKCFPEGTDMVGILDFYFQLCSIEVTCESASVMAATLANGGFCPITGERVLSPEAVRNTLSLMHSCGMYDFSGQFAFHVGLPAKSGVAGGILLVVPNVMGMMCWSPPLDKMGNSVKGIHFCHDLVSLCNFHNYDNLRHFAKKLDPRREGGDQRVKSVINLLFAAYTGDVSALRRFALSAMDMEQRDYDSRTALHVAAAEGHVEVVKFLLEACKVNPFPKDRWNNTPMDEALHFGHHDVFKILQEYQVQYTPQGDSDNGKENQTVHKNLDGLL
Summary of the method: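 hKGA; 45 mM KH2PO4 pH 8.2 + 0.02% Tween-20; cpd via pin tool; 1 mM Gln soln; GluOx/HRP/Amplex Red; RT 30 min; fluor. t0 & final.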

[3] = qHTS of Trypanosoma Brucei Inhibitors: LOPAC Validation (AID 624147); further: 0% is about no effect
Summary of the method: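 T. brucei PYK with substrate was exposed to pin-transferred compounds across a concentration series, then started with 130 uM ADP (final). After 45 min at room temperature, Kinase-Glo Plus luminescence was read, normalized and curve-fitted.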

[4] = molecular target: Glucagon-like peptide 1 receptor (Homo sapiens) (UniProt P43220); test: qHTS of GLP-1 Receptor Agonists: LOPAC Validation (AID 624148);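 further: 0% is about no effect; higher luminescence signal means agonism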
Glucagon-like peptide 1 receptor (Homo sapiens), sequence (P43220 whole entry, looked up): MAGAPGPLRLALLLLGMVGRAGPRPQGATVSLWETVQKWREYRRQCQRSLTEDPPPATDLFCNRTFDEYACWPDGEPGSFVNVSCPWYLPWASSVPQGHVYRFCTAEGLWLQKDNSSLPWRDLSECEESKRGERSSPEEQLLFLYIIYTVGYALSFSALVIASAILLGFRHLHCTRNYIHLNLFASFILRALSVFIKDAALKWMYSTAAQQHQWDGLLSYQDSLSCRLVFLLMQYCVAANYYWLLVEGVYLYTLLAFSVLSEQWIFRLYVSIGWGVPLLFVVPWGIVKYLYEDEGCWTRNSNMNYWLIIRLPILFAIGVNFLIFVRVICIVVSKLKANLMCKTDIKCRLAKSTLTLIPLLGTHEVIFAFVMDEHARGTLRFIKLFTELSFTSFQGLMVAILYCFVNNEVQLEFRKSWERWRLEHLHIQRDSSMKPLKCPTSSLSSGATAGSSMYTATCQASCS
Summary of the method: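 HEK293 cells stably co-expressing a cAMP-responsive luciferase reporter and a hypersensitive GLP-1R were plated 12 h at 37 °C and exposed to compounds for 4-6 hr at 37 °C, 5% CO2. Luminescence was read 12 min after adding detection reagent.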

[5] = qHTS of Nrf2 Activators: LOPAC Validation (AID 624149); further: 0% is about no effect
Summary of the method: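 Following overnight seeding in 5% FBS OPTI-MEM, AREc32_Fluc cells receive compounds for a 24 hr incubation at 37 deg C with 5% CO2. Steady-Glo is added, and after 30 min at RT luminescence is recorded.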

[6] = HTS Assay for Allosteric Antagonists of the Human D2 Dopamine Receptor: Hit Validation in HTRF (AID 624455); further: potency means the concentration at half of the fitted maximal effect;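 further: stable D1 dopamine receptor cell line scored for blocking the D1 response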
Summary of the method: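 Validation of hits used D1 receptor stably expressed in cells with HTRF detection of response inhibition; origin screen measured calcium flux following EC80 dopamine in a force-coupled, inducible Hek293 Trex D2 cell line.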

[7] = qHTS assay for small molecule activators of the nuclear factor-kappa B (NF-kB) signaling pathway (AID 651749; active means well fitted activation curve with a large enough effect in the signal ratio; the % refers to the signal ratio; further: series mostly up to about 77 µM; % of control where 0% means no effect); conditions: NF-kB-bla ME-180 cells, beta-lactamase FRET ratio, 16 h; hits give high values
Summary of the method: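 Beta-lactamase reporter expression, controlled by NF-kB response elements in ME-180 cells, was quantified fluorometrically via FRET disruption; cells at 2,000/well had been incubated with 23 nL test compound for 16 hr.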

[8] = qHTS assay for environmental chemicals that activate the Aryl hydrocarbon Receptor (AhR) signaling pathway (AID 651777); conditions: 1A2-DRE human hepatoma cells, luciferase, 24 h; hits give high values; further: % of control where 0% means no effect; nearly all actives have a fitted effect of over 15% in size
Summary of the method: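 Luminescence (One-Glo, 30 min, room temperature) reports AhR-driven luciferase in stably transfected human hepatoma cells bearing DRE and CYP1A2 promoter. Cells (1,200/well) were treated with compound for 24 hr at 37 C in qHTS format.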

[9] = molecular target: Peroxisome proliferator-activated receptor alpha (Homo sapiens) (UniProt Q07869); test: qHTS assay for small molecule agonists of the peroxisome proliferator-activated receptor alpha (PPARalpha) signaling pathway (AID 651778); conditions: PathHunter PPARalpha complementation, chemiluminescence, 6 h; max response: hits give high values; further: % of control where 0% means no effect
Peroxisome proliferator-activated receptor alpha (Homo sapiens), sequence (Q07869 whole entry, looked up): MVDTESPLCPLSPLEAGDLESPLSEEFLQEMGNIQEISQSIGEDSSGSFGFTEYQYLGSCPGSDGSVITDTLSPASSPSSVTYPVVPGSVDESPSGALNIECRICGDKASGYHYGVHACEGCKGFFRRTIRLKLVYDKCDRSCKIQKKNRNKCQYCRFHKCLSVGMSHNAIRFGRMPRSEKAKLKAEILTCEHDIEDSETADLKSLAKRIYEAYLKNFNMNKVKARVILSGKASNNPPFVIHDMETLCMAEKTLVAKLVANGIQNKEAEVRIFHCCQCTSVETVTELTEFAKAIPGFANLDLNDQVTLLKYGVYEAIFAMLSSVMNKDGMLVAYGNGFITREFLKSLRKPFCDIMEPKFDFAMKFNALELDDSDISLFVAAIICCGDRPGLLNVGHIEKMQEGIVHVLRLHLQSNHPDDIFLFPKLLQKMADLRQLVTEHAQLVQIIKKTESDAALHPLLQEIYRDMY
Summary of the method: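 Cells plated at 2,000/well and held overnight at 37 C, 5% CO2, then compound added by pin tool for 6 hr; after PathHunter detection reagent and 60 min at room temperature, chemiluminescence from enzyme complementation was read.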

[10] = qHTS assay for small molecule activators of the p53 signaling pathway (AID 651743; active means well fitted activation curve with a large enough effect in the signal ratio, not every such curve was filed as active; the % refers to the signal ratio; further: series mostly up to about 92 µM; % of control where 0% means no effect); conditions: HCT-116 p53RE-bla, beta-lactamase FRET ratio, 16 h; hits give high values
Summary of the method: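 Here HCT-116 cells with an integrated p53-responsive beta-lactamase gene were incubated with compounds (16 hours, 37 C) after a 5-hour plating period; beta-lactamase activity was detected as fluorescence intensity via B/G FRET substrate.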

[11] = molecular target: Tumor necrosis factor (Homo sapiens) (UniProt P01375); test: qHTS assay to identify small molecules that stimulate Tumor Necrosis Factor-alpha (TNF-alpha) secretion (AID 651757; active means well fitted curve in the direction sought with a large enough effect in the signal ratio; the % refers to the signal ratio; further: 0% is about no effect)
Tumor necrosis factor (Homo sapiens), sequence (P01375 whole entry, looked up): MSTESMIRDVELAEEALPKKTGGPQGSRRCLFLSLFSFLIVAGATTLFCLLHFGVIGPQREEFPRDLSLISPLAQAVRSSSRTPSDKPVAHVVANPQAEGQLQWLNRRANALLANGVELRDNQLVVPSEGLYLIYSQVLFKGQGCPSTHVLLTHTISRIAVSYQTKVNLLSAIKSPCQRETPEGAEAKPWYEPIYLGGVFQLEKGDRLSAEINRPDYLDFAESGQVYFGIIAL
Summary of the method: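 Using 3000 THP-1 cells per well, compounds and controls were applied for 17 hrs at 37 C. Detection followed with two labeled anti-TNF-alpha antibodies (cryptate donor, XL665 acceptor) for 3 hr at room temperature, measured by TR-FRET.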

[12] = qHTS assay to identify small molecules that stimulate interleukin-8 (IL-8) secretion (AID 651758; active means well fitted activation curve with a large enough effect in the signal ratio; the % refers to the signal ratio; further: 0% is about no effect)
Summary of the method: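 Quantitative HTS in THP-1 monocytic cells at 2000 cells per well, with 16 hrs compound incubation at 37 C. IL-8 in the medium was then quantified by HTRF immunoassay, read after 1-3 hrs at room temperature.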

[13] = qHTS assay for small molecule agonists of the antioxidant response element (ARE) signaling pathway (AID 651741; active means well fitted activation curve with a large enough effect in the signal ratio; the % refers to the signal ratio; further: potency means the concentration at half of the fitted maximal effect)
Summary of the method: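 Beta-lactamase reporter expression driven by the antioxidant response element in HepG2 cells was detected by fluorescence with LiveBLAzer B/G FRET substrate (2 h, room temperature) following 16 h compound treatment at 37 C.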

COC(=O)C1=C(C)NC(C)=C([N+](=O)[O-])C1c1ccccc1C(F)(F)F (centres undefined)
inactive: Potency [1] | Potency [2] | Potency [3] | Potency [4] | Potency [5] | Potency [6]

CNCCNS(=O)(=O)c1cccc2cnccc12
inactive: Potency [1] | Potency [2] | Potency [3] | Potency [4] | Potency [5] | Potency [6]

O=C(O)C1=CC(=C(c2ccc(O)c(C(=O)O)c2)c2ccc(O)c(C(=O)O)c2)C=CC1=O
inactive: Potency [1] | Potency [2] | Potency [3] | Potency [4] | Potency [5] | Potency [6]

NC(N)=N[C@@H](CCC(=O)O)C(=O)O
inactive: Potency [1] | Potency [2] | Potency [3] | Potency [4] | Potency [5] | Potency [6]

CCCCCCCCCC[Si](C)(C)CCC(=O)NC(Cc1ccc(C)cc1)c1ccccc1 (centres undefined)
inactive: Potency [1] | Potency [2] | Potency [3] | Potency [4] | Potency [5] | Potency [6]

Cc1ccc([N+](=O)[O-])cc1S(=O)(=O)N(C)C
inactive: Potency [1] | Potency [2] | Potency [3] | Potency [4] | Potency [5] | Potency [6]

COc1cc2c(CCNC(C)=O)c[nH]c2cc1O
inactive: Potency [1] | Potency [4] | Potency [5] | Potency [6]
active: Potency [2] 2 µM

CCCc1c(-c2ccc(O)cc2)nn(-c2ccc(O)cc2)c1-c1ccc(O)cc1
inactive: Potency [1] | Potency [2] | Potency [3] | Potency [4] | Potency [5] | Potency [6] | activation [7] -3.76% | activation [8] -1.12% | max response [9] -1.98%

COc1cc(CC(=O)O)ccc1O
active: Potency [2] 2.82 µM
inactive: Potency [1] | Potency [3] | Potency [4] | Potency [5] | Potency [6]

N[C@@H](Cc1c[nH]c2ccccc12)C(=O)O
inactive: Potency [1] | Potency [3] | Potency [4] | Potency [5] | Potency [6]

CCCN(CCc1ccccc1)C1CCc2c(O)cccc2C1 (centres undefined)
inactive: Potency [3] | Potency [4] | Potency [5]
active: Potency [1] 0.355 µM

NC/C=C\C(=O)O
inactive: Potency [1] | Potency [3] | Potency [4] | Potency [5] | Potency [6]

Oc1ccc(Cn2cc[nH]c2=S)cc1
inactive: Potency [1] | Potency [2] | Potency [4] | Potency [5] | Potency [6]

CCN(CC)CCOC(=O)c1cc(Cl)c(N)cc1OC
inactive: Potency [1] | Potency [2] | Potency [3] | Potency [5] | Potency [6]

N#CC(C#N)=C(N)/C(C#N)=C/c1ccc(O)cc1
inactive: Potency [1] | Potency [3] | Potency [4] | Potency [5] | Potency [6]

NCC(O)c1ccc(O)c(O)c1 (centres undefined)
active: Potency [6] 1.16 µM
inactive: Potency [1] | Potency [2] | Potency [3] | Potency [5]

N=C(N)SCCc1cnc[nH]1
inactive: Potency [1] | Potency [2] | Potency [3] | Potency [4] | Potency [5] | Potency [6]

O=C(O)Cc1c[nH]c2ccc(O)cc12
active: Potency [2] 1.58 µM
inactive: Potency [1] | Potency [4] | Potency [5] | Potency [6]

CC(=O)C(C)=O
inactive: Potency [1] | Potency [2] | Potency [3] | Potency [4] | Potency [5] | Potency [6] | activation [10] -1.05% | activation [7] -1.05% | outcome [11] | outcome [12] | activation [8] -0.684% | max response [9] -2.24%

CO/N=C(\C(=O)N[C@@H]1C(=O)N2C(C(=O)O)=C(CSc3nc(=O)c(O)nn3C)CSC12)c1csc(N)n1 (some centres undefined)
inactive: Potency [1] | Potency [2] | Potency [3] | Potency [4] | Potency [5] | Potency [6]

N#CC(=C(\N)Sc1ccccc1N)/C(C#N)=C(/N)Sc1ccccc1N
inactive: Potency [1] | Potency [4] | Potency [5]
active: Potency [2] 12.6 µM

C/C(=C\c1ccc(C(=O)O)cc1)c1ccc2c(c1)C(C)(C)CCC2(C)C
active: Potency [13] 27.3 µM
inactive: Potency [1] | Potency [2] | Potency [3] | Potency [4] | Potency [5] | Potency [6] | activation [8] 0.324%

Cn1c(=O)c2[nH]c(-c3ccc(S(=O)(=O)O)cc3)nc2n(C)c1=O
inactive: Potency [1] | Potency [3] | Potency [4] | Potency [5]

Cn1c(=O)c2c(nc(/C=C/c3cccc(Cl)c3)n2C)n(C)c1=O
inactive: Potency [2] | Potency [3] | Potency [4] | Potency [5] | Potency [6]
active: Potency [1] 11.2 µM

NC1CONC1=O (centres undefined)
inactive: Potency [1] | Potency [3] | Potency [4] | Potency [5] | Potency [6]

C=CCN1CCc2c(cc(O)c(O)c2Cl)C(c2ccccc2)C1 (centres undefined)
active: Potency [1] 7.94 µM
inactive: Potency [3] | Potency [4] | Potency [5]

O=c1[nH]c(=O)c2nc3ccccc3nc2[nH]1
inactive: Potency [1] | Potency [2] | Potency [3] | Potency [4] | Potency [6]

NC(C(=O)N[C@@H]1C(=O)N2C(C(=O)O)=C(Cl)CS[C@H]12)c1ccccc1 (some centres undefined)
inactive: Potency [1] | Potency [3] | Potency [4] | Potency [5] | Potency [6]

CCn1c(=O)[nH]c2cc(Cl)c(Cl)cc21
inactive: Potency [1] | Potency [2] | Potency [3] | Potency [5] | Potency [6]

Oc1cc2c(cc1O)C(c1ccccc1)CNCC2 (centres undefined)
active: Potency [1] 8.91 µM | Potency [2] 0.631 µM
inactive: Potency [4] | Potency [5]
